Laboratory results from PubChem BioAssay (EPA / NIEHS).
The source made the active and inactive calls. How the source made its calls: active means hit-call score of the fitted dose curve at least 0.9, where 1 is the maximum; inactive means score below 0.9.

Assays:
[1] = BSK_hDFCGF_SRB: Viability Assessment in the BioMAP Diversity Plus: hDFCGF Assay (AID 2283061); settings: primary human foreskin fibroblasts;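 further: cells exposed to compound for 24 h before the read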
Outline: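 Human foreskin fibroblasts in 96-well plates were treated 24 h. Total protein was measured by 0.1% SRB staining after 10% TCA fixation, read at 560 nm. Data were fitted bidirectionally against DMSO.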

[2] = read-out: TIMP metallopeptidase inhibitor 1 (TIMP1), TIMP1 (gene 7076); experiment: BSK_hDFCGF_TIMP1: BioMAP Diversity Plus: hDFCGF Assay for TIMP metallopeptidase inhibitor 1 (TIMP1) Biomarker Activity (AID 2283062); settings: primary human foreskin fibroblasts; actives raise or lower the signal
Outline: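 Human foreskin fibroblast primary cultures dosed for 24 h; secreted/surface TIMP-1 quantified by ELISA. Bidirectional curve fitting against DMSO baseline; cytotoxicity tracked in parallel cultures by SRB total-protein staining.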

[3] = read-out: Matrix Metallopeptidase 1 (MMP1), MMP1 (gene 4312); experiment: BSK_hDFCGF_MMP1: BioMAP Diversity Plus: hDFCGF Assay for Matrix Metallopeptidase 1 (MMP1) Biomarker Activity (AID 2283064); settings: primary human foreskin fibroblasts; actives raise or lower the signal
Outline: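 hDFCGF primary fibroblasts (human foreskin); chemical added; 24 h; MMP1 by ELISA; bidirectional fit vs DMSO.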

[4] = read-out: Vascular cell adhesion molecule 1 (VCAM1), VCAM1 (gene 7412); experiment: BSK_hDFCGF_VCAM1: BioMAP Diversity Plus: hDFCGF Assay for Vascular cell adhesion molecule 1 (VCAM1) Biomarker Activity (AID 2283065); settings: primary human foreskin fibroblasts; actives raise or lower the signal
Outline: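 Human foreskin fibroblast primary cells dosed with chemical, VCAM-1 measured by ELISA at 24 h. Bidirectional curve fitting relative to DMSO as negative control/baseline.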

[5] = read-out: Plasminogen activator inhibitor-1 (PAI1), SERPINE1 (gene 5054); experiment: BSK_hDFCGF_PAI1: BioMAP Diversity Plus: hDFCGF Assay for Plasminogen activator inhibitor-1 (PAI1) Biomarker Activity (AID 2283066); settings: primary human foreskin fibroblasts; actives raise or lower the signal
Outline: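 Human foreskin fibroblast primary cells, 24 h chemical exposure; PAI-1 measured by ELISA. Bidirectional fitting relative to DMSO; parallel cultures stained with SRB for total protein to flag overt cytotoxicity.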

[6] = read-out: Intercellular Adhesion Molecule 1 (ICAM1), ICAM1 (gene 3383); experiment: BSK_KF3CT_ICAM1: BioMAP Diversity Plus: KF3CT Assay for Intercellular Adhesion Molecule 1 (ICAM1) Biomarker Activity (AID 2283067); settings: primary human keratinocytes with fibroblasts; actives raise or lower the signal
Outline: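 Human keratinocyte–foreskin fibroblast co-culture was treated for 24 h. Cell-surface ICAM-1 was quantified by ELISA, fitted bidirectionally relative to DMSO. Cytotoxicity was checked in parallel cultures by SRB total-protein staining.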

[7] = read-out: Interferon-gamma inducible Protein 10 (IP10), CXCL10 (gene 3627); experiment: BSK_KF3CT_IP10: BioMAP Diversity Plus: KF3CT Assay for Interferon-gamma inducible Protein 10 (IP10) Biomarker Activity (AID 2283068); settings: primary human keratinocytes with fibroblasts; actives raise or lower the signal
Outline: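 KF3CT co-culture (keratinocytes + foreskin fibroblasts), 24 h compound, IP-10 by ELISA; bidirectional fit vs DMSO baseline.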

[8] = BSK_KF3CT_SRB: Viability Assessment in the BioMAP Diversity Plus: KF3CT Assay (AID 2283069); settings: primary human keratinocytes with fibroblasts;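 further: total protein by sulforhodamine B staining as a cytotoxicity measure; read 24 h after compound addition; fitted for both signal gain and loss against DMSO baseline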
Outline: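 Keratinocytes co-cultured with foreskin fibroblasts (human primary); chemical added, 24 h; fix 10% TCA, stain 0.1% SRB, A560. Bidirectional fit vs DMSO.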

[9] = read-out: Interleukin-1 alpha (IL1a), IL1A (gene 3552); experiment: BSK_KF3CT_IL1a: BioMAP Diversity Plus: KF3CT Assay for Interleukin-1 alpha (IL1a) Biomarker Activity (AID 2283070); settings: primary human keratinocytes with fibroblasts; actives raise or lower the signal
Outline: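 Chemicals were dosed onto co-cultured human keratinocytes and foreskin fibroblasts, IL-1a was quantified by ELISA at 24 h, and activity was fitted in both directions relative to DMSO controls.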

[10] = read-out: TIMP metallopeptidase inhibitor 2 (TIMP2), TIMP2 (gene 7077); experiment: BSK_KF3CT_TIMP2: BioMAP Diversity Plus: KF3CT Assay for TIMP metallopeptidase inhibitor 2 (TIMP2) Biomarker Activity (AID 2283071); settings: primary human keratinocytes with fibroblasts; actives raise or lower the signal
Outline: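 Co-culture of human primary keratinocytes and foreskin fibroblasts, measured 24 h after chemical dosing. TIMP-2 quantified by ELISA and fitted in both directions relative to DMSO. Cytotoxicity checked in parallel cultures by SRB total-protein staining.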

[11] = read-out: Transforming growth factor beta 1 (TGFb1), TGFB1 (gene 7040); experiment: BSK_KF3CT_TGFb1: BioMAP Diversity Plus: KF3CT Assay for Transforming growth factor beta 1 (TGFb1) Biomarker Activity (AID 2283072); settings: primary human keratinocytes with fibroblasts; actives raise or lower the signal
Outline: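 Human keratinocyte/foreskin fibroblast co-culture; TGF-b1 measured by ELISA 24 h after dosing, fitted bidirectionally versus DMSO. Cytotoxicity checked in parallel cultures by total protein (SRB staining, 560 nm).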

[12] = read-out: C-C motif chemokine 2 (Homo sapiens) (UniProt P13500); experiment: BSK_KF3CT_MCP1: BioMAP Diversity Plus: KF3CT Assay for Monocyte Chemoattractant Protein 1 (MCP1/CCL2) Biomarker Activity (AID 2283073); settings: primary human keratinocytes with fibroblasts; actives raise or lower the signal
Outline: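 Human keratinocyte–foreskin fibroblast co-culture; MCP-1 measured by ELISA 24 h after dosing. Bidirectional fit vs DMSO; cytotoxicity tracked by SRB total protein in parallel cultures.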

[13] = read-out: Matrix Metallopeptidase 9 (MMP9), MMP9 (gene 4318); experiment: BSK_KF3CT_MMP9: BioMAP Diversity Plus: KF3CT Assay for Matrix Metallopeptidase 9 (MMP9) Biomarker Activity (AID 2283074); settings: primary human keratinocytes with fibroblasts; actives raise or lower the signal
Outline: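 Human keratinocyte/foreskin fibroblast co-culture; compound added; 24 h; MMP-9 by ELISA; bidirectional fit vs DMSO baseline.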

[14] = read-out: urokinase plasminogen activator (uPA), PLAU (gene 5328); experiment: BSK_KF3CT_uPA: BioMAP Diversity Plus: KF3CT Assay for urokinase plasminogen activator (uPA) Biomarker Activity (AID 2283075); settings: primary human keratinocytes with fibroblasts; actives raise or lower the signal
Outline: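 ELISA readout of uPA, analyzed for signal gain or loss relative to DMSO, from a human primary keratinocyte–foreskin fibroblast co-culture measured 24 h after chemical treatment.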

CD40, CD40 (gene 958) = experiment: BSK_LPS_CD40: BioMAP Diversity Plus: LPS Assay for CD40 Biomarker Activity (AID 2283076); settings: primary human HUVEC with PBMC; actives raise or lower the signal
Outline: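 HUVEC plus PBMC co-culture stimulated with LPS; CD40 quantified by ELISA 24 h after compound dosing. Fitting was bidirectional relative to DMSO. SRB staining of parallel cultures flagged overt cytotoxicity.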

[15] = read-out: E-selectin (Homo sapiens) (UniProt P16581); experiment: BSK_LPS_Eselectin: BioMAP Diversity Plus: LPS Assay for Eselectin Biomarker Activity (AID 2283077); settings: primary human HUVEC with PBMC; actives raise or lower the signal
Outline: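 Human umbilical vein endothelial cells co-cultured with PBMC under LPS stimulation; cell-surface E-selectin measured by ELISA 24 h after dosing. Change in either direction versus DMSO, with SRB total-protein staining in parallel cultures for cytotoxicity.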

[16] = read-out: Interleukin-8 (IL8), CXCL8 (gene 3576); experiment: BSK_LPS_IL8: BioMAP Diversity Plus: LPS Assay for Interleukin-8 (IL8) Biomarker Activity (AID 2283078); settings: primary human HUVEC with PBMC; actives raise or lower the signal
Outline: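 Human umbilical vein endothelial cells co-cultured with PBMC, LPS-stimulated, exposed to compound for 24 h. IL-8 quantified by ELISA; fitted in both directions against DMSO, with SRB total-protein staining of parallel cultures for cytotoxicity.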

[17] = BSK_LPS_SRB: Viability Assessment in the BioMAP Diversity Plus: LPS Assay (AID 2283079); settings: primary human HUVEC with PBMC;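 further: total protein by sulforhodamine B absorbance as a cytotoxicity measure; measured one day after compound addition; fitted in both directions against DMSO so loss or gain of signal counts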
Outline: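 Co-culture of human umbilical vein endothelial cells and PBMC, read 24 h after dosing. Total protein by 0.1% SRB staining after 10% TCA fixation, absorbance at 560 nm; bidirectional fit against DMSO.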

Measured: AC50

Sequence of E-selectin (Homo sapiens) (P16581 whole entry, looked up): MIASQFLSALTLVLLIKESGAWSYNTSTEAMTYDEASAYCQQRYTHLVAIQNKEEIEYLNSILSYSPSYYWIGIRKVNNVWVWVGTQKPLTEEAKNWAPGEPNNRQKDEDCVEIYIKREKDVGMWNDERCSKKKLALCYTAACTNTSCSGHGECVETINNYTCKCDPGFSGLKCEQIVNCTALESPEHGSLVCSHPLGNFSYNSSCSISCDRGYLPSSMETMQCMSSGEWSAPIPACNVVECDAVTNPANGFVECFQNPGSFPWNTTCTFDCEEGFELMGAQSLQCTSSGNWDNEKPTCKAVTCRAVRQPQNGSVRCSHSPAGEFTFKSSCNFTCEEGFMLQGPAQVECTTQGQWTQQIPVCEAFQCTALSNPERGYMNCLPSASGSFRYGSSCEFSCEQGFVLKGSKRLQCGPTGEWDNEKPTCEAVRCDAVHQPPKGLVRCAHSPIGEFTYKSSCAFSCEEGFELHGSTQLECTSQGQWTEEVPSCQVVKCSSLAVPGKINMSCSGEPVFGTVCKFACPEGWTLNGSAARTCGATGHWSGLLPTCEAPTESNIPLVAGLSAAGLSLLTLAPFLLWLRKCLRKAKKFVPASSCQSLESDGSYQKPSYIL

COC(OC)(C(=O)c1ccccc1)c1ccccc1
active: [16] 16 nM
inactive: all other assays above

CC(c1cc(C(C)(C)C)cc(C(C)(C)C)c1O)c1cc(C(C)(C)C)cc(C(C)(C)C)c1O
active: [5] 358 nM
inactive: all other assays above

Cc1ccc([N+](=O)[O-])cc1N
inactive: all assays above
